Source: the supplement of paper PMC12808144

System: Mel-DCC-11-R
Assay: cell viability relative to DMSO control (fraction of DMSO control); higher = less cytotoxic, active = 0.8 or less
Details: 1 µM; 120 h; vemurafenib co-treatment 0 µM
Description: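 Same 315-drug TargetMol library at 1 µM in duplicate, 120 h, ATPlite luminescence normalised to DMSO controls, on the vemurafenib-resistant subline Mel-DCC-11-R cultured alone or with 8 µM vemurafenib co-treatment (Mel-DCC-11-R + V).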

Row | Structure (SMILES) | cell viability
1 | CNC(=O)Oc1ccccc1OC(C)C [Propoxur] | 0.827 (inactive)
2 | COc1cc([C@@H]2c3cc4c(cc3[C@H](O)[C@H]3COC(=O)[C@H]23)OCO4)cc(OC)c1OC [Podophyllotoxin] | 0.575 (active)
3 | CCC1=C[C@H]2CN3CCc4c([nH]c5ccccc45)[C@](C(=O)OC)(C2)[C@H]13 [Catharanthine] | 0.906 (inactive)
4 | CCC1(c2ccc(N)cc2)CCC(=O)NC1=O (stereo not given) [Aminoglutethimide] | 1.08 (inactive)
5 | C=C1C[C@@H]2[C@H](CC[C@]3(C)C(=O)CC[C@@H]23)[C@@]2(C)C=CC(=O)C=C12 [Exemestane] | 1.09 (inactive)
6 | Cl.N[C@@H]1C[C@H]1c1ccccc1 [Tranylcypromine (2-PCPA) hydrochloride] | 0.9 (inactive)
7 | Cn1cc(C2=C(c3cn(C4CCN(Cc5ccccn5)CC4)c4ccccc34)C(=O)NC2=O)c2ccccc21 [Enzastaurin] | 1.06 (inactive)
8 | C[C@]12CC[C@H]3[C@@H](CC[C@@]45O[C@@H]4C(O)=C(C#N)C[C@]35C)[C@@H]1CC[C@@H]2O [Trilostane] | 1.03 (inactive)
9 | NCCCNCCSP(=O)(O)O [Amifostine] | 0.934 (inactive)
10 | O=C(O)CCCc1ccc(N(CCCl)CCCl)cc1 [Chloroambucil] | 0.906 (inactive)
11 | N[C@@H](Cc1ccc(N(CCCl)CCCl)cc1)C(=O)O [Melphalan] | 1.17 (inactive)
12 | C[C@]12CC[C@@H]3c4ccc(OC(=O)N(CCCl)CCCl)cc4CC[C@H]3[C@@H]1CC[C@@H]2OP(=O)([O-])[O-].[Na+].[Na+] [Estramustine phosphate sodium] | 1.01 (inactive)
13 | Cl.Cn1c(CCCC(=O)O)nc2cc(N(CCCl)CCCl)ccc21 [Bendamustine hydrochloride] | 0.822 (inactive)
14 | C/C=C(\C)C(=O)N[C@@H](c1ccccc1)[C@@H](O)C(=O)O[C@H]1C[C@@]2(O)[C@@H](OC(=O)c3ccccc3)[C@@H]3[C@]4(OC(C)=O)CO[C@@H]4C[C@H](O)[C@@]3(C)C(=O)[C@H](OC(C)=O)C(=C1C)C2(C)C [Cephalomannine] | 0.99 (inactive)
15 | O=[As]O[As]=O (stereo not given) [Arsenic oxide (3)] | 0.971 (inactive)
16 | NCCC(O)(P(=O)([O-])O)P(=O)([O-])O.[Na+].[Na+] [Pamidronate disodium salt] | 1.02 (inactive)
17 | O.O=P1(N(CCCl)CCCl)NCCCO1 (stereo not given) [Cyclophosphamide monohydrate] | 0.857 (inactive)
18 | C[C@]12CCC(=O)C(O)=C1CC[C@@H]1[C@@H]2CC[C@]2(C)C(=O)CC[C@@H]12 [Formestane] | 0.922 (inactive)
19 | O=P1(NCCCl)OCCCN1CCCl (stereo not given) [Ifosfamide] | 0.968 (inactive)
20 | COC(=O)Nc1nc2ccccc2[nH]1 [Carbendazim] | 0.917 (inactive)

Same assay, conditions: 1 µM; 120 h; vemurafenib co-treatment 8 µM

Row | Structure (SMILES) | cell viability
21 | CNC(=O)Oc1ccccc1OC(C)C [Propoxur] | 0.985 (inactive)
22 | COc1cc([C@@H]2c3cc4c(cc3[C@H](O)[C@H]3COC(=O)[C@H]23)OCO4)cc(OC)c1OC [Podophyllotoxin] | 0.407 (active)
23 | CCC1=C[C@H]2CN3CCc4c([nH]c5ccccc45)[C@](C(=O)OC)(C2)[C@H]13 [Catharanthine] | 0.983 (inactive)
24 | CCC1(c2ccc(N)cc2)CCC(=O)NC1=O (stereo not given) [Aminoglutethimide] | 1.04 (inactive)
25 | C=C1C[C@@H]2[C@H](CC[C@]3(C)C(=O)CC[C@@H]23)[C@@]2(C)C=CC(=O)C=C12 [Exemestane] | 1.13 (inactive)
26 | Cl.N[C@@H]1C[C@H]1c1ccccc1 [Tranylcypromine (2-PCPA) hydrochloride] | 0.694 (active)
27 | Cn1cc(C2=C(c3cn(C4CCN(Cc5ccccn5)CC4)c4ccccc34)C(=O)NC2=O)c2ccccc21 [Enzastaurin] | 1.24 (inactive)
28 | C[C@]12CC[C@H]3[C@@H](CC[C@@]45O[C@@H]4C(O)=C(C#N)C[C@]35C)[C@@H]1CC[C@@H]2O [Trilostane] | 1.05 (inactive)
29 | NCCCNCCSP(=O)(O)O [Amifostine] | 1.21 (inactive)
30 | O=C(O)CCCc1ccc(N(CCCl)CCCl)cc1 [Chloroambucil] | 1.11 (inactive)
31 | N[C@@H](Cc1ccc(N(CCCl)CCCl)cc1)C(=O)O [Melphalan] | 1.11 (inactive)
32 | C[C@]12CC[C@@H]3c4ccc(OC(=O)N(CCCl)CCCl)cc4CC[C@H]3[C@@H]1CC[C@@H]2OP(=O)([O-])[O-].[Na+].[Na+] [Estramustine phosphate sodium] | 1.11 (inactive)
33 | Cl.Cn1c(CCCC(=O)O)nc2cc(N(CCCl)CCCl)ccc21 [Bendamustine hydrochloride] | 1.04 (inactive)
34 | C/C=C(\C)C(=O)N[C@@H](c1ccccc1)[C@@H](O)C(=O)O[C@H]1C[C@@]2(O)[C@@H](OC(=O)c3ccccc3)[C@@H]3[C@]4(OC(C)=O)CO[C@@H]4C[C@H](O)[C@@]3(C)C(=O)[C@H](OC(C)=O)C(=C1C)C2(C)C [Cephalomannine] | 0.638 (active)
35 | O=[As]O[As]=O (stereo not given) [Arsenic oxide (3)] | 0.951 (inactive)
36 | NCCC(O)(P(=O)([O-])O)P(=O)([O-])O.[Na+].[Na+] [Pamidronate disodium salt] | 0.981 (inactive)
37 | O.O=P1(N(CCCl)CCCl)NCCCO1 (stereo not given) [Cyclophosphamide monohydrate] | 1.03 (inactive)
38 | C[C@]12CCC(=O)C(O)=C1CC[C@@H]1[C@@H]2CC[C@]2(C)C(=O)CC[C@@H]12 [Formestane] | 1.02 (inactive)
39 | O=P1(NCCCl)OCCCN1CCCl (stereo not given) [Ifosfamide] | 1 (inactive)
40 | COC(=O)Nc1nc2ccccc2[nH]1 [Carbendazim] | 1.05 (inactive)
